The panel holds about 83,000 compounds, 20% with a hit somewhere; the sample as a whole holds those more often.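 Compound tested at a single concentration for 48 hours in 96-well plates; a percent growth value below 10 was scored as active.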 Unmarked numbers belong to inactive results. Activity calls are given as the source filed them.

This note sets out measurements from PubChem BioAssay (NCI).

Test systems include RPMI-8226 leukemia; OVCAR-8 ovarian; OVCAR-5 ovarian; OVCAR-4 ovarian; SK-OV-3 ovarian; IGROV1 ovarian; OVCAR-3 ovarian; HS 578T breast; NCI/ADR-RES ovarian; T-47D breast.
What all share (experiment): NCI-60 one-dose screen, 48 h (100 = growth as untreated, 0 = no growth, -100 = all killed)
What all share (conditions): 10 µM unless noted

Regarding `COc1ccc(CCN2C(=O)CCSC2=S)cc1OC`, the growth was 37.4% in the experiment with RPMI-8226 leukemia; 97.2% with OVCAR-8 ovarian; 96.8% in the experiment on OVCAR-5 ovarian; 90.5% in the experiment on OVCAR-4 ovarian; 105% in the experiment with SK-OV-3 ovarian; 107% in the experiment on IGROV1 ovarian. In addition, the growth in the experiment on OVCAR-3 ovarian is 105%; in the experiment with HS 578T breast, 93.7%; with NCI/ADR-RES ovarian, 103%; in the experiment with T-47D breast, 43.4%.
On to `CC(=O)n1cc(-c2c[nH]c3ccccc23)c(-c2ccc(Cl)cc2)n1`, for which the growth was 86.5% with RPMI-8226 leukemia; 96.8% in the experiment with OVCAR-8 ovarian; 94.2% in the experiment with OVCAR-5 ovarian; 62% with OVCAR-4 ovarian; 95.9% with SK-OV-3 ovarian; 74.9% in the experiment with IGROV1 ovarian. Moreover, the growth in the experiment with OVCAR-3 ovarian was 90%; with HS 578T breast it was 94%; with NCI/ADR-RES ovarian, 86.4%; with T-47D breast it was 72.7%.
`O=C(Nc1ccc(N2CCNCC2)cc1)c1[nH]ncc1Nc1cc(C2CC2)ncn1`: the growth in the experiment on RPMI-8226 leukemia is 55.4%; in the experiment with OVCAR-8 ovarian, 81.2%; in the experiment with OVCAR-5 ovarian it was 99%; with OVCAR-4 ovarian, 62.3%; in the experiment on SK-OV-3 ovarian, 10.3%; in the experiment with IGROV1 ovarian, 33.4%. In addition, the growth in the experiment with OVCAR-3 ovarian was 43.7%; in the experiment with HS 578T breast, 41.1%; in the experiment with NCI/ADR-RES ovarian, 102%; in the experiment on T-47D breast it was 57.1%.
In the case of `CCOC(=O)C1(C(=O)OCC)N=C(c2ccccc2)C=C1c1ccccc1`, the growth in the experiment with RPMI-8226 leukemia was 61.6%; with OVCAR-8 ovarian it was 87.2%; in the experiment with OVCAR-5 ovarian, 97.8%; in the experiment with OVCAR-4 ovarian, 81.6%; in the experiment with SK-OV-3 ovarian, 105%; in the experiment with IGROV1 ovarian it was 92.4%. In addition, the growth with OVCAR-3 ovarian is 86.9%; with HS 578T breast it was 94.9%; with NCI/ADR-RES ovarian, 76.5%; in the experiment with T-47D breast it was 62.2%.
For the compound `O=c1oc2ccc(F)cc2c(=O)n1-c1ccc(I)cc1F`, the growth was -20.4% (active) in the experiment on RPMI-8226 leukemia; 8.61% (active) in the experiment with OVCAR-8 ovarian; 22.2% in the experiment with OVCAR-5 ovarian; 12.4% in the experiment on OVCAR-4 ovarian; -4.12% (active) in the experiment with SK-OV-3 ovarian; 17.2% in the experiment with IGROV1 ovarian. For the same compound, the growth in the experiment with OVCAR-3 ovarian was 8.05% (active); in the experiment with HS 578T breast, -4.95% (active); in the experiment on NCI/ADR-RES ovarian, 2.32% (active); in the experiment with T-47D breast, -16.2% (active).
As for `CN(CCc1ccccc1)C(=S)N(C(=O)c1ccc([N+](=O)[O-])cc1)c1ccc(Cl)cc1`, the growth with RPMI-8226 leukemia is -15.8% (active); in the experiment on OVCAR-8 ovarian, 99.3%; with OVCAR-5 ovarian, 100%; in the experiment on OVCAR-4 ovarian, 86.3%; in the experiment with SK-OV-3 ovarian it was 102%; in the experiment with IGROV1 ovarian, 105%. Further, the growth in the experiment with OVCAR-3 ovarian was 83.5%; with HS 578T breast it was 95.2%; with NCI/ADR-RES ovarian it was 98.4%; in the experiment with T-47D breast, 68%.
Consider `O=C(CCc1nnc2sc(Cc3ccccc3Cl)nn12)c1nc2ncccc2[nH]1`, for which the growth in the experiment on RPMI-8226 leukemia is 103%; with OVCAR-8 ovarian, 93.4%; with OVCAR-5 ovarian, 93.3%; in the experiment with OVCAR-4 ovarian, 92.5%; with SK-OV-3 ovarian it was 108%; in the experiment with IGROV1 ovarian, 79.6%. Also, the growth is 96.9% with OVCAR-3 ovarian, 88.7% in the experiment on HS 578T breast, 95.4% in the experiment on NCI/ADR-RES ovarian and 90.6% with T-47D breast.
On to `O=c1oc2ccc(-c3ccc(F)cc3F)cc2c(=O)n1-c1cccc(C(F)(F)F)c1`, for which the growth in the experiment on RPMI-8226 leukemia is -6.6% (active); in the experiment on OVCAR-8 ovarian it was 8.92% (active); in the experiment with OVCAR-5 ovarian, 12.1%; with OVCAR-4 ovarian, 19.2%; in the experiment on SK-OV-3 ovarian it was -9.56% (active); in the experiment with IGROV1 ovarian, 20.5%. In addition, the growth is 7.84% (active) in the experiment with OVCAR-3 ovarian, 8.28% (active) in the experiment on HS 578T breast, 7.17% (active) in the experiment on NCI/ADR-RES ovarian and -13.7% (active) with T-47D breast.
As to `COc1ccc(C(=O)C2CC2c2ccc(Cl)cc2)cc1` (stereo not given), the growth in the experiment with RPMI-8226 leukemia is 38.4%; in the experiment with OVCAR-8 ovarian, 78.2%; with OVCAR-5 ovarian, 115%; with OVCAR-4 ovarian, 72.2%; in the experiment with SK-OV-3 ovarian it was 104%; with IGROV1 ovarian, 83.7%. The growth in the experiment with OVCAR-3 ovarian is 74.7%; in the experiment on HS 578T breast, 82.4%; with NCI/ADR-RES ovarian, 78.9%; in the experiment on T-47D breast, 80.8%.
On to `Oc1c(C(Nc2ccccn2)c2cccc(Oc3ccccc3)c2)ccc2cccnc12` (stereo not given), for which the growth was -50.6% (active) with RPMI-8226 leukemia; -85.2% (active) with OVCAR-8 ovarian; -84.1% (active) in the experiment with OVCAR-5 ovarian; -96.7% (active) in the experiment with OVCAR-4 ovarian; -90.1% (active) in the experiment on SK-OV-3 ovarian; -91.7% (active) with IGROV1 ovarian. Also, the growth is -96.6% (active) in the experiment with OVCAR-3 ovarian, -47.6% (active) with HS 578T breast, -81.1% (active) with NCI/ADR-RES ovarian and -71% (active) in the experiment with T-47D breast.
Take `O=[N+]([O-])c1cc2c(ccc3occc32)o1`: the growth in the experiment with RPMI-8226 leukemia was 36.5%; with OVCAR-8 ovarian it was 30%; in the experiment with OVCAR-5 ovarian, 72.7%; with OVCAR-4 ovarian it was 66.6%; in the experiment with SK-OV-3 ovarian, 14.7%; in the experiment on IGROV1 ovarian it was 27.1%. Further, the growth in the experiment with OVCAR-3 ovarian is 39.4%; with HS 578T breast, 50.4%; in the experiment on NCI/ADR-RES ovarian, 29.2%; with T-47D breast it was 95.1%.
In the case of `O=c1oc2ccc(F)cc2c(=O)n1-c1ccc(Br)cc1F`, the growth is -22.3% (active) in the experiment with RPMI-8226 leukemia; 8.64% (active) in the experiment with OVCAR-8 ovarian; 21.8% in the experiment with OVCAR-5 ovarian; 11.9% in the experiment with OVCAR-4 ovarian; -3.03% (active) in the experiment on SK-OV-3 ovarian; 17% in the experiment on IGROV1 ovarian. In addition, the growth in the experiment on OVCAR-3 ovarian was 5.94% (active); in the experiment with HS 578T breast, -3.75% (active); in the experiment with NCI/ADR-RES ovarian, 6.34% (active); with T-47D breast it was -12.3% (active).
Regarding `COc1ccc(/C=C2\N=C(c3ccccc3)N(c3ccc(-c4nc5ccc(C)cc5s4)cc3)C2=O)cc1`, the growth with RPMI-8226 leukemia was 69.3%; with OVCAR-8 ovarian, 92%; in the experiment with OVCAR-5 ovarian, 84.7%; in the experiment on OVCAR-4 ovarian it was 64.6%; with SK-OV-3 ovarian, 94.2%; in the experiment on IGROV1 ovarian, 58.6%. The growth in the experiment on OVCAR-3 ovarian is 72.2%; in the experiment with HS 578T breast it was 102%; in the experiment on NCI/ADR-RES ovarian, 93.6%; in the experiment on T-47D breast, 54.1%.
